According to PubChem BioAssay:
For part of these data: Measured potencies and affinities stand elsewhere.

experiment: rescue of polyQ-huntingtin neuronal dysfunction in worms, whole organism, C. elegans mechanosensory neurons, N-terminal huntingtin (AID 1599); conditions: touch response, stronger effect = higher value

SMILES | rescue above control
C[C@@H]1CC[C@H]2[C@@H](C)C(=O)O[C@@H]3OC4(C)CC[C@@H]1[C@]32OO4 | 21.4
CCC(C)C(=O)O[C@H]1[C@H](O)C2C(CN3CC(C)CCC3[C@@]2(C)O)C2C[C@]34O[C@]5(O)C(OC(=O)C(C)(O)C(C)O)CC[C@@]3(C)C5C(OC(C)=O)[C@@H](OC(C)=O)C4[C@@]21O (stereo not given in full) | -3.98
CO[C@H]1[C@H](O)[C@H](O[C@H]2CC[C@]3(C)C4CC[C@]5(C)C(C6=CC(=O)OC6)CC[C@]5(O)C4CC[C@@H]3C2)O[C@@H](C)[C@@H]1O (stereo not given in full) | -1.89
CC(=O)C1=C(O)C2C3c4c[nH]c5cccc(c45)CC3C(C)(C)N2C1=O (stereo not given) | 9.72
C/C=C(\C)C(=O)O[C@H]1C[C@@H](OC(C)=O)[C@@]2(C(=O)OC)CO[C@@H]3C2[C@]12CO[C@](O)(C(=O)OC)[C@H]2[C@](C)(C12O[C@@]1(C)[C@H]1C[C@@H]2OC2OC=C[C@@]21O)[C@@H]3O (stereo not given in full) | 3.11
O=C1CC2OCC=C3CN4CC[C@]56c7ccccc7N1C5[C@H]2[C@H]3CC46 (stereo not given in full) | -0.21
COc1ccc2c(c1)[C@]13CCCC[C@H]1[C@H](C2)N(C)CC3 | -2.69
COc1ccc2c(c1OC)C(=O)O[C@H]2[C@H]1c2cc3c(cc2CCN1C)OCO3 | -6.7
C[C@H]1O[C@@H](O[C@H]2[C@@H](O)C[C@H](O[C@H]3[C@@H](O)C[C@H](O[C@H]4CC[C@]5(C)C6CC[C@]7(C)[C@@H](C8=CC(=O)OC8)CC[C@]7(O)C6CC[C@@H]5C4)O[C@@H]3C)O[C@@H]2C)C[C@H](O)[C@@H]1O (stereo not given in full) | -1.72
C=C1C2CC[C@H]3[C@]4(C)C[C@H](OC5OC(CO)C(OS(=O)(=O)O)C(OS(=O)(=O)O)C5OC(=O)CC(C)C)C[C@@H](C(=O)O)[C@H]4CC[C@]3(C2)[C@H]1O (stereo not given in full) | -8.48

experiment: inhibitors of mitochondrial cytochrome c release, biochemical, purified mitochondria (AID 1603); conditions: stronger effect = lower value;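 further: mouse liver mitochondria challenged with calcium chloride; signal normalized to the plate average as 100%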

SMILES | cytochrome c release ratio
C[C@@H]1CC[C@H]2[C@@H](C)C(=O)O[C@@H]3OC4(C)CC[C@@H]1[C@]32OO4 | 1.15
CCC(C)C(=O)O[C@H]1[C@H](O)C2C(CN3CC(C)CCC3[C@@]2(C)O)C2C[C@]34O[C@]5(O)C(OC(=O)C(C)(O)C(C)O)CC[C@@]3(C)C5C(OC(C)=O)[C@@H](OC(C)=O)C4[C@@]21O (stereo not given in full) | 1
CO[C@H]1[C@H](O)[C@H](O[C@H]2CC[C@]3(C)C4CC[C@]5(C)C(C6=CC(=O)OC6)CC[C@]5(O)C4CC[C@@H]3C2)O[C@@H](C)[C@@H]1O (stereo not given in full) | 0.83
CC(=O)C1=C(O)C2C3c4c[nH]c5cccc(c45)CC3C(C)(C)N2C1=O (stereo not given) | 1.1
C/C=C(\C)C(=O)O[C@H]1C[C@@H](OC(C)=O)[C@@]2(C(=O)OC)CO[C@@H]3C2[C@]12CO[C@](O)(C(=O)OC)[C@H]2[C@](C)(C12O[C@@]1(C)[C@H]1C[C@@H]2OC2OC=C[C@@]21O)[C@@H]3O (stereo not given in full) | 1.46
O=C1CC2OCC=C3CN4CC[C@]56c7ccccc7N1C5[C@H]2[C@H]3CC46 (stereo not given in full) | 1
COc1ccc2c(c1)[C@]13CCCC[C@H]1[C@H](C2)N(C)CC3 | 0.98
COc1ccc2c(c1OC)C(=O)O[C@H]2[C@H]1c2cc3c(cc2CCN1C)OCO3 | 1.06
C[C@H]1O[C@@H](O[C@H]2[C@@H](O)C[C@H](O[C@H]3[C@@H](O)C[C@H](O[C@H]4CC[C@]5(C)C6CC[C@]7(C)[C@@H](C8=CC(=O)OC8)CC[C@]7(O)C6CC[C@@H]5C4)O[C@@H]3C)O[C@@H]2C)C[C@H](O)[C@@H]1O (stereo not given in full) | 1.31
C=C1C2CC[C@H]3[C@]4(C)C[C@H](OC5OC(CO)C(OS(=O)(=O)O)C(OS(=O)(=O)O)C5OC(=O)CC(C)C)C[C@@H](C(=O)O)[C@H]4CC[C@]3(C2)[C@H]1O (stereo not given in full) | 1.3

experiment: inhibitors of polyQ protein aggregation (AID 1604); conditions: polyglutamine-induced protein aggregation inhibition assay; stronger effect = higher value; tested at 2.5 µM

SMILES | inhibition of aggregation
C[C@@H]1CC[C@H]2[C@@H](C)C(=O)O[C@@H]3OC4(C)CC[C@@H]1[C@]32OO4 | 79.2%
CCC(C)C(=O)O[C@H]1[C@H](O)C2C(CN3CC(C)CCC3[C@@]2(C)O)C2C[C@]34O[C@]5(O)C(OC(=O)C(C)(O)C(C)O)CC[C@@]3(C)C5C(OC(C)=O)[C@@H](OC(C)=O)C4[C@@]21O (stereo not given in full) | 1.96%
CO[C@H]1[C@H](O)[C@H](O[C@H]2CC[C@]3(C)C4CC[C@]5(C)C(C6=CC(=O)OC6)CC[C@]5(O)C4CC[C@@H]3C2)O[C@@H](C)[C@@H]1O (stereo not given in full) | 94.4%
CC(=O)C1=C(O)C2C3c4c[nH]c5cccc(c45)CC3C(C)(C)N2C1=O (stereo not given) | -15.2%
C/C=C(\C)C(=O)O[C@H]1C[C@@H](OC(C)=O)[C@@]2(C(=O)OC)CO[C@@H]3C2[C@]12CO[C@](O)(C(=O)OC)[C@H]2[C@](C)(C12O[C@@]1(C)[C@H]1C[C@@H]2OC2OC=C[C@@]21O)[C@@H]3O (stereo not given in full) | 72.4%
O=C1CC2OCC=C3CN4CC[C@]56c7ccccc7N1C5[C@H]2[C@H]3CC46 (stereo not given in full) | 70.4%
COc1ccc2c(c1)[C@]13CCCC[C@H]1[C@H](C2)N(C)CC3 | 78.2%
COc1ccc2c(c1OC)C(=O)O[C@H]2[C@H]1c2cc3c(cc2CCN1C)OCO3 | 71.9%
C[C@H]1O[C@@H](O[C@H]2[C@@H](O)C[C@H](O[C@H]3[C@@H](O)C[C@H](O[C@H]4CC[C@]5(C)C6CC[C@]7(C)[C@@H](C8=CC(=O)OC8)CC[C@]7(O)C6CC[C@@H]5C4)O[C@@H]3C)O[C@@H]2C)C[C@H](O)[C@@H]1O (stereo not given in full) | 76%
C=C1C2CC[C@H]3[C@]4(C)C[C@H](OC5OC(CO)C(OS(=O)(=O)O)C(OS(=O)(=O)O)C5OC(=O)CC(C)C)C[C@@H](C(=O)O)[C@H]4CC[C@]3(C2)[C@H]1O (stereo not given in full) | 74.7%
